This excerpt belongs to a sample that is enriched for hits.
Vaccinia stage: blocks a specific stage of Vaccinia orthopoxvirus infection | Vaccinia-infected cells, mCherry/Venus stage reporter fluorescence; active compounds read low | activity change (mCherry), % (no concentration beside the values) | 0.01% of 89,000 active | AID 1053133; in the data active = activity change below about -37%, passing the limit was not always enough; tested in A549 cells
Starred values were filed as active, the others as inactive.

SMILES	Vaccinia stage
CO[C@H]1CN(C)C(=O)c2ccc(NC(=O)Cc3ccccc3)cc2OC[C@@H](C)NC[C@@H]1C	-9
COc1cccc(S(=O)(=O)N(C)C[C@@H]2Oc3cc(C4=CCCC4)ccc3S(=O)(=O)N([C@H](C)CO)C[C@H]2C)c1	-11
CCNC(=O)c1cc2c(c(-c3cccc(-c4cccc(F)c4)c3)n1)[C@@H](CCO)N([S@](=O)C(C)(C)C)C2	-24
CN(C)C(=O)C[C@H]1CC[C@@H]2[C@@H](COc3ccc(NC(=O)C4CCOCC4)cc3C(=O)N2C)O1	17
COc1ccc(S(=O)(=O)N(C)C[C@H]2OCCCC[C@H](C)Oc3ccc(NS(=O)(=O)c4cccs4)cc3C(=O)N([C@H](C)CO)C[C@H]2C)cc1	-14
COc1ccccc1-c1ccc2c(c1)[C@@H]1[C@@H](CCN1C(=O)C1CCOCC1)[C@H](CO)N2	-2
CN1CCN(C(=O)c2cc3c(c(-c4cccc(C#CCC5CCCC5)c4)n2)[C@@H](CCO)N(S(=O)C(C)(C)C)C3)CC1 (some centres not stated)	-65*
O=C(Nc1ccc(F)cc1)N1C[C@@H]2[C@H](c3ccccc31)[C@@H](CO)N2C(=O)c1ccccc1F	14
COc1ccccc1-c1ccc2c(c1)[C@@H]1[C@@H](CCN1C(=O)C1CC1)[C@@H](CO)N2	-31
CNC[C@@H]1Oc2cc(C#Cc3ccccn3)ccc2S(=O)(=O)N([C@H](C)CO)C[C@H]1C	17
COCCNC(=O)c1cc2c(c(-c3cccc(-c4cccc(F)c4)c3)n1)[C@@H](CCO)N([S@](=O)C(C)(C)C)C2	-17
CCCNC(=O)c1cc2c(c(-c3cccc(-c4cccc(F)c4)c3)n1)[C@H](CCO)N([S@@](=O)C(C)(C)C)C2	-46*
CC(C)NC(=O)N(C)C[C@H]1Oc2cc(Br)ccc2S(=O)(=O)N([C@H](C)CO)C[C@@H]1C	9
COc1ccccc1-c1cccc(-c2nc(C(=O)N3CCN(C)CC3)cc3c2[C@@H](CCO)N([S@](=O)C(C)(C)C)C3)c1	-1

From PubChem
